# About 14,000 (4.5%) of roughly 310,000 compounds showed an effect of 50% or more. The effect is printed as a negative number. What follows is part of a selection rich in strong results, with near analogues and random picks from the rest.
# Target: human ether-à-go-go-related gene (hERG) potassium channel (human, UniProt Q12809)
# Test: primary screen, population patch clamp on CHO cells stably expressing hERG; higher = less effect of the substance
# 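Also: peak tail current of the secondary pulse compared with the same well before compound.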
# Chain of human ether-à-go-go-related gene (hERG) potassium channel (Q12809 whole entry, looked up): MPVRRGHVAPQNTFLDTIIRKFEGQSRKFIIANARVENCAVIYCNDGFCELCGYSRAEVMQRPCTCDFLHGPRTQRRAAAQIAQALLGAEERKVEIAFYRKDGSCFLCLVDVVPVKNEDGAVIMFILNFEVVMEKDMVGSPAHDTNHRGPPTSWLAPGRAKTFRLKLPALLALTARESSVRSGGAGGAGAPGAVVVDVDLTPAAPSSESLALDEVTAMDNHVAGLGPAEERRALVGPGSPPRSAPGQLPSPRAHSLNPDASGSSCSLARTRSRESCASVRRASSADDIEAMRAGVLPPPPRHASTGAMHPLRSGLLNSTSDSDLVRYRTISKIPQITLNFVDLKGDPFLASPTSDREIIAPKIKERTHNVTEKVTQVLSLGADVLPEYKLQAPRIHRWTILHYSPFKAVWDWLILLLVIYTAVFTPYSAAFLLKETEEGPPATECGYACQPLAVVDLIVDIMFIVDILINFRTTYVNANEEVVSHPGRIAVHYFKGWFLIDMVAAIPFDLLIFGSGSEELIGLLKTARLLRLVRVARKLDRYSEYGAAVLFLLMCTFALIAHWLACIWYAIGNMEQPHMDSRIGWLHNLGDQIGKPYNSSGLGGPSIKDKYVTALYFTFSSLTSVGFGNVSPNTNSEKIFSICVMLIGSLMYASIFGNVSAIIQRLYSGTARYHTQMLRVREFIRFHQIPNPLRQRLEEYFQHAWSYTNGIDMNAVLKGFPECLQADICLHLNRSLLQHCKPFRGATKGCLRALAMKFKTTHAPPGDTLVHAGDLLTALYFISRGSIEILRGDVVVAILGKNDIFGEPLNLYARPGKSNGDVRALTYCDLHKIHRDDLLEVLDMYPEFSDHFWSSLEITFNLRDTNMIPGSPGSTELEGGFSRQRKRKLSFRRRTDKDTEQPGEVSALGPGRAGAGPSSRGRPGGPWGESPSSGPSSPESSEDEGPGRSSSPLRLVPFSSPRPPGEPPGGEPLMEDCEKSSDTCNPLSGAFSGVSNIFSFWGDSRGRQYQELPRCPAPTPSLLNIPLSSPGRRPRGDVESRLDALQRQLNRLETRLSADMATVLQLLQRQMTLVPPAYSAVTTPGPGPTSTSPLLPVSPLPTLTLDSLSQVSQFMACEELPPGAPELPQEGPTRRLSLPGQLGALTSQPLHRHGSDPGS
row,Structure (SMILES),"hERG current change (%, negative = inhibition) at 10uM"
1,CCOc1cc(C=C2C(=O)NC(=O)NC2=O)ccc1OS(=O)(=O)c1ccccc1,-18%
2,O=C(c1ccc(Cl)c(S(=O)(=O)N2CCOCC2)c1)N1CCN(Cc2ccccc2)CC1,-25.3%
3,Br.CCCCn1c(=N)n(CCOc2ccc(C)cc2)c2ccccc21,-73.1%
4,CCN1CCN(CC(=O)N2N=C(c3cccs3)CC2c2ccc(OC)cc2)C(=O)C1=O (stereo not drawn),-8.83%
5,Cn1c(=O)n(C)c2cc(N3CCOCC3)c(NC(=O)c3ccc(F)cc3)cc21,-8.15%
6,Cc1cc(C)nc(N2CCC(C(=O)NNC(=O)Cc3ccccc3)CC2)n1,8.85%
7,COc1ccc(-c2nnc(C3CCN(S(=O)(=O)c4ccccc4)CC3)o2)cc1,-47.4%
8,Cc1ccc(OCC(=O)N2N=C(c3ccc(Cl)cc3)CC2c2ccco2)c([N+](=O)[O-])n1 (stereo not drawn),-63.3%
9,COc1ccc(C(=O)CNc2ccccc2C#N)cc1,28.1%
10,O=C(CCNC(=O)c1ccc(Br)cc1)Nc1cccc(S(=O)(=O)N2CCCCCC2)c1,-34.1%
11,NNC(=O)c1ccc(Cn2cc(Br)cn2)cc1,-2.07%
12,Cc1nn(Cc2cccc(F)c2)c(C)c1NC(=O)c1c([N+](=O)[O-])c(C)nn1C,-9.72%
13,Cc1cc(C)c2c(CN3CCN(C)CC3)cc(=O)oc2c1,-73.3%
14,Cc1ccc(NC(=O)[C@H](NC(=O)[C@@H]2Cc3ccccc3CN2)c2ccccc2)cc1C,-37.9%
15,COc1ccc(NC(=O)C2CCCN2S(=O)(=O)c2cccc3cccnc23)c(OC)c1 (stereo not drawn),-6.73%
16,N=C1/C(=C\c2ccc(-c3cccc(C(=O)O)c3)o2)C(=O)N=C2SC=C(c3ccccc3)N12,0.469%
17,O=C1C=C(c2ccccc2)CC(/C=C/c2ccccc2)C1 (stereo not drawn),-2.91%
18,Cc1cccc(CSCCNC(=O)c2ccc(N(C)S(=O)(=O)c3ccccc3)cc2)c1,-4.05%
19,O=C(N/N=C/c1cccc([N+](=O)[O-])c1)C1CC(=O)N(c2ccc(Cl)cc2)C1 (stereo not drawn),-82.1%
20,Cc1ccccc1NS(=O)(=O)c1ccc(-c2ccc(=O)[nH]n2)o1,-2.13%
21,O=c1ccc(-c2ccc([N+](=O)[O-])cc2)nn1-c1ccccc1,-55%
22,Cc1nc2ncnn2c(N2CCN(S(=O)(=O)c3ccc(Br)cc3)CC2)c1C,-20.7%

row,Structure (SMILES),"hERG current change (%, negative = inhibition) at 10uM"
1,O=C(NCc1cccnc1)c1ccccc1NS(=O)(=O)c1ccc(F)cc1F,9.6%
2,CCCCCCn1c(N)c(C(=O)NCCN2CCOCC2)c2nc3ccccc3nc21,-8.61%
3,O=C(Cc1ccccc1)NNc1c2ccccc2nc2ccccc12,12.3%
4,CCC1Oc2ccc(C)cc2N(CC(=O)N2CCN(c3ccc(F)cc3)CC2)C1=O (stereo not drawn),-54.1%
5,Cc1[nH]n2c(=O)c3c(nc2c1-c1ccccc1)CCC3,0.138%
6,CCc1c(C)nc2ncnn2c1N1CCC(C(=O)NCc2ccc3c(c2)OCO3)CC1,-68.7%
7,C/C(=N/NS(=O)(=O)c1ccc(C)cc1)c1ccc(NC(=O)C(F)(F)F)cc1,10.7%
8,COc1ccc(CN2C(=O)c3ccccc3C2=O)cc1C(=O)Nc1ccccc1N1CCOCC1,-10.7%
9,COc1ccccc1NC(=O)Cn1cnc2c1c(=O)n(C)c(=O)n2C,17.9%
10,Cc1cccc(NC(=O)CCc2nnc3ccc(NCc4ccco4)nn23)n1,6.78%
11,O=C(Nc1ccc(Br)cc1)Nc1ccccc1Cl,19.7%
12,CCOc1ccc(C(=O)C2CCN(C(=O)c3ccccc3C(=O)O)CC2)cc1,-5.42%
13,CCOc1cc(CN2CCC(CO)(Cc3cccc(C(F)(F)F)c3)CC2)ccc1OC,-76.6%
14,O=C1CN(C(=O)c2ccccc2F)C(c2ccc(F)cc2)c2cc(F)ccc2N1 (stereo not drawn),-11.7%
15,O=c1cc(CN2CCN(S(=O)(=O)/C=C/c3ccccc3)CC2)c2ccc(O)cc2o1,-76.8%
16,CCOC(=O)Cn1c(Br)nc2c1c(=O)[nH]c(=O)n2C,-58%
17,Cc1ccc(-n2c(C)cc(/C=N/Nc3ccc([N+](=O)[O-])cn3)c2C)cc1,-4.67%
18,CC(C)Oc1ccc(C(=O)NCC(=O)OCC(=O)N(C)Cc2cccs2)cc1,-15.9%
19,Cc1ccc(-n2c(C)cc(/C=C3\NC(=O)NC3=O)c2C)c(C)c1,-5.9%
20,O=C([O-])c1cc(=O)[nH]c2ccc(S(=O)(=O)Nc3ccc(F)cc3)cc12.[K+],23.5%
21,CCc1ccc(NC(=O)CCS(=O)(=O)c2ccc(Cl)cc2)cc1,6.96%
22,O=C1CC(c2ccccc2)c2ccccc21 (stereo not drawn),8.78%

row,Structure (SMILES),"hERG current change (%, negative = inhibition) at 10uM"
1,COc1ccc(OC)c(NC(=S)NCc2cccs2)c1,-18.3%
2,O=C(CCN1C(=O)c2ccccc2C1=O)NCc1ccc(Cl)cc1,-16.9%
3,COCCN1Cc2cccc(C(=O)Nc3ccc4c(c3)OCCO4)c2C1=O,-5.24%
4,COc1ccc(N2CCN(C(=O)C3CCCN(S(=O)(=O)c4ccc(F)cc4)C3)CC2)cc1 (stereo not drawn),-39.2%
5,CCOC(=O)c1c(NC(=O)CSc2nnnn2-c2ccccc2)sc2c1CCC(C)C2 (stereo not drawn),-5.66%
6,CCOC(=O)CSc1nc(NCc2ccco2)c2ccccc2n1,-56.1%
7,CC1CCCCN1Cc1c(O)ccc2c(=O)c(-c3ccc(Cl)cc3Cl)coc12 (stereo not drawn),-60.7%
8,COc1ccc(-c2[nH]ncc2CN2CCCCCCC2)c(OC)c1,-54.7%
9,CCc1ccc(/C=N/NC(=O)c2nnn(-c3nonc3N)c2CN2CCOCC2)cc1,-11.6%
10,CCCn1c2ccccc2c2nnc(SCC(=O)Nc3cc(C)on3)nc21,-0.11%
11,Cc1nonc1C1CCCN1Cc1cn[nH]c1-c1ccc(-c2ccccc2)cc1 (stereo not drawn),-24.6%
12,COc1cc(NS(=O)(=O)c2ccc(NC(=S)NC(=O)c3ccc(F)cc3)cc2)nc(OC)n1,3.73%
13,Cc1ccc(SCC(=O)Nc2ccc(N3CCN(c4ccccc4)CC3)c(F)c2)cc1,10.3%
14,Cn1c(=O)c2c(ncn2CC(=O)OCC(=O)NC(c2ccccc2)c2ccccc2)n(C)c1=O,-2.22%
15,O=S(=O)(c1ccc(F)cc1)N1CCC2(CC1)OCCN2S(=O)(=O)c1cccs1,-10.9%
16,O=C(NCc1cccnc1)c1cccn2c(=O)c3sccc3nc12,-63.2%
17,O=C1c2ccccc2C(=O)C1c1ccc(Cl)cc1,8.89%
18,OC(CN1CCN(c2ccc(C(F)(F)F)cn2)CC1)c1ccccc1 (stereo not drawn),-26.5%
19,CN(CCC#N)C(=O)COC(=O)c1ccc2c(=O)n3c(nc2c1)CCC3,35%
20,COc1ccc(-n2nc3c(c2NC(=O)c2ccc(Br)o2)CS(=O)(=O)C3)cc1,-16.4%
21,Clc1ccc(-c2c[n+](Cc3ccc(Cl)cc3Cl)c3n2CCCCC3)cc1.[Br-],-66%
22,O=C(O)c1cccc(N(CCO)CCO)c1,-1.13%

row,Structure (SMILES),"hERG current change (%, negative = inhibition) at 10uM"
1,CC(=O)Cn1nnc(-c2ccc(C(F)(F)F)cc2)n1,6.1%
2,COc1ccc(S(=O)(=O)N2CCN(C(=O)NC3CCCCC3)CC2)cc1OC,-17.7%
3,O=C(Cc1n[nH]c(=O)c2ccccc12)NC(c1ccccc1)c1ccccc1,6.6%
4,COn1c(SCc2ccc(C)cc2C)nc2ccccc2c1=O,7.64%
5,Cc1ccc(C(C)C)c(OCc2nn(CC(=O)c3ccc(Cl)cc3)c3[n+]2CCCCC3)c1.[Br-],-73.3%
6,CCNCCNc1ccc([N+](=O)[O-])c2cccnc12,-22.8%
7,O=C(CN1C(=O)NC2(CCCCCC2)C1=O)NCCc1ccc(F)cc1,-13%
8,CCOC(=O)c1cc2c(=O)n3ccccc3nc2n(Cc2ccco2)c1=NC(=O)c1ccc(OC)cc1OC,-54.2%
9,CCOC(=O)C(C)On1c(-n2nc(C)cc2C)nc2ccccc2c1=O (stereo not drawn),9.29%
10,c1cncc(-c2nc(NCC3CCCO3)c3ccccc3n2)c1 (stereo not drawn),7.02%
11,O=C(COC(=O)c1cccnc1Nc1ccccc1F)NC1CC1,-0.164%
12,COc1cc(OC)c(N(C)C(=O)c2cc3c(s2)-c2ccccc2S(=O)(=O)C3)cc1Cl,-13.2%
13,CN(CCOc1ccccc1)C(=O)c1cc([N+](=O)[O-])cc([N+](=O)[O-])c1,-56.9%
14,CCCN1CCC(=NNC(=O)c2ccc(Br)o2)CC1,-7.22%
15,Cc1ccc(-n2nnnc2Sc2nc([N+](=O)[O-])nn2C)c(C)c1,-27.6%
16,O=C(NCc1ccc(Cl)c(Cl)c1)c1ccc2c(c1)OCO2,-10.7%
17,CN(C)CCN1C(=O)C(O)=C(C(=O)c2ccco2)C1c1ccccc1F (stereo not drawn),11.9%
18,O=C(c1ccccc1)N1N=C(c2ccccc2O)CC1c1ccccc1 (stereo not drawn),6.88%
19,COC(=O)CN1CCN(C(c2ccccc2)c2ccccc2)CC1,5%
20,COc1ccc(CNC(=O)C2CCCN(S(=O)(=O)N3CC(C)CC(C)C3)C2)c(OC)c1 (stereo not drawn),-6.97%
21,CN(C)c1c(F)cc(-c2nn[nH]n2)cc1F,12.9%

# — article PMC4336329 (PLoS ONE, 2015)
